Inconclusive results are not listed. Active and inactive are the calls of the source. Unless noted, the call rests on the fitted dose curve; in most records, active means well fitted curve in the direction sought with a large enough effect in the repeat runs; inconclusive means weak or mixed curves; inactive means no such curve, though single readings can be large; an effect the other way counts as inactive or inconclusive.
What was measured:
[1] = qHTS assay to identify small molecule agonists of the peroxisome proliferator-activated receptor delta (PPARd) signaling pathway - cell viability counter screen (AID 743211); further: on the % scale 0 is the no-effect control and ±100 the full control effect; nearly all actives have a fitted effect of over 55% in size
Outline: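 Multiplexed format: after the 2 h room-temperature LiveBLAzer B/G FRET step, CellTiter-Glo was added to the same wells. Luminescence after 30 min gave cell viability; compound exposure was 17 h at 37C.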

[2] = target: Peroxisome proliferator-activated receptor delta (Homo sapiens) (UniProt Q03181); experiment: qHTS assay to identify small molecule agonists of the peroxisome proliferator-activated receptor delta (PPARd) signaling pathway (AID 743212; calls by dose curve; further: on the % scale 0 is the no-effect control and ±100 the full control effect)
Outline: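 Read-out: beta-lactamase FRET fluorescence after 2 h room-temperature incubation with LiveBLAzer B/G substrate. Cells were HEK293H carrying a UAS-bla reporter for PPARd, treated at 37 C with DMSO-dissolved compounds.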

[3] = qHTS assay to identify small molecule antagonists of the peroxisome proliferator-activated receptor delta (PPARd) signaling pathway - cell viability counter screen (AID 743213); further: on the % scale 0 is the no-effect control and ±100 the full control effect; nearly all actives have a fitted effect of over 50% in size
Outline: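 In this counter screen, HEK293H cells carrying a UAS-beta-lactamase reporter are co-treated with test compounds and 300 nM L165041 (final) for 17 h at 37 C; cell viability is quantified by CellTiter-Glo luminescence.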

[4] = target: Peroxisome proliferator-activated receptor delta (Homo sapiens) (UniProt Q03181); experiment: qHTS assay to identify small molecule antagonists of the peroxisome proliferator-activated receptor delta (PPARd) signaling pathway (AID 743215; active means well fitted inhibition curve with a large enough effect in the signal ratio in the repeat runs, not every such curve was filed as active; the % refers to the signal ratio;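 further: cells stimulated with agonist L165041 at 300 nM final during compound exposure; series mostly up to about 62 µM; on the % scale 0 is the no-effect control and ±100 the full control effect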)
Outline: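 Here, a reporter line (HEK293H, beta-lactamase under a UAS) measures PPARd signaling. Compounds are tested against agonist L165041 at 300 nM final concentration over 17 h at 37 C, with fluorescence read after substrate.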

[5] = target: Bile acid receptor (Homo sapiens) (UniProt Q96RI1); experiment: qHTS assay to identify small molecule antagonists of the farnesoid-X-receptor (FXR) signaling pathway (AID 743217; active means well fitted inhibition curve with a large enough effect in the signal ratio in the repeat runs, not every such curve was filed as active; the % refers to the signal ratio; further: on the % scale 0 is the no-effect control and ±100 the full control effect)
Outline: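 Test compounds are pin-transferred onto FXR-bla HEK 293T cells, then chenodeoxycholic acid is added at 50 uM final. After 16 h at 37 °C, LiveBLAzer B/G substrate is applied for 2 h at room temperature and fluorescence read.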

[6] = target: Bile acid receptor (Homo sapiens) (UniProt Q96RI1); experiment: qHTS assay to identify small molecule agonists of the farnesoid-X-receptor (FXR) signaling pathway (AID 743220; active means well fitted activation curve with a large enough effect in the signal ratio in the repeat runs, not every such curve was filed as active; the % refers to the signal ratio; further: on the % scale 0 is the no-effect control and ±100 the full control effect)
Outline: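 FXR-UAS-bla HEK 293T cells carrying a UAS-driven beta-lactamase reporter were plated for 5 h at 37C/5% CO2, then exposed to DMSO-dissolved Tox21 10K compounds for 16 h at 37C. A LiveBLAzer B/G FRET substrate was loaded for 2 h at room temperature before fluorescence reading.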

[7] = qHTS assay to identify small molecule antagonists of the farnesoid-X-receptor (FXR) signaling pathway - cell viability counter screen (AID 743221; active means well fitted cell-killing curve with a large enough effect in the repeat runs, not every such curve was filed as active; further: on the % scale 0 is the no-effect control and ±100 the full control effect; nearly all actives have a fitted effect of over 50% in size)
Outline: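 CellTiter-Glo, 30 min RT, luminescence; same wells as the LiveBLAzer FRET read. Cells: FXR-UAS-bla HEK 293T. Treatment: compound with chenodeoxycholic acid 50 uM final, 16 h at 37 C.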

[8] = target: Vitamin D3 receptor (Homo sapiens) (UniProt P11473); experiment: qHTS assay to identify small molecule agonists of the vitamin D receptor (VDR) signaling pathway (AID 743222; calls by dose curve; further: on the % scale 0 is the no-effect control and ±100 the full control effect)
Outline: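 Tox21 cell reporter format: VDR-bla line, 16 h compound exposure in 5% CO2 at 37C, then fluorescence intensity after 2 h with LiveBLAzer B/G FRET substrate.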

[9] = target: Vitamin D3 receptor (Homo sapiens) (UniProt P11473); experiment: qHTS assay to identify small molecule antagonists of the vitamin D receptor (VDR) signaling pathway (AID 743223; active means well fitted inhibition curve with a large enough effect in the signal ratio in the repeat runs, not every such curve was filed as active; the % refers to the signal ratio; further: on the % scale 0 is the no-effect control and ±100 the full control effect)
Outline: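 After VDR-bla cells are plated and left 4 h at 37C, DMSO-dissolved compounds and 3 nM (final) calcitriol agonist are added. Incubation continues 16 h at 37C; FRET beta-lactamase substrate then develops 2 h at room temperature.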

[10] = qHTS assay to identify small molecule agonists of the vitamin D receptor (VDR) signaling pathway - cell viability counter screen (AID 743224); further: series mostly up to about 63 µM; on the % scale 0 is the no-effect control and ±100 the full control effect; nearly all actives have a fitted effect of over 50% in size
Outline: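 CellTiter-Glo viability readout on VDR-bla cells, measured after 16 h of compound treatment at 37C in the same wells.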

[11] = qHTS assay to identify small molecule antagonists of the vitamin D receptor (VDR) signaling pathway - cell viability counter screen (AID 743225); further: on the % scale 0 is the no-effect control and ±100 the full control effect; nearly all actives have a fitted effect of over 50% in size
Outline: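 Cytotoxicity toward the VDR-bla HEK 293T line was scored by ATP-based CellTiter-Glo luminescence, read in the wells already used for the beta-lactamase readout after 16 h compound treatment under 3 nM 1-alpha,25-dihydroxyvitamin D3 stimulation.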

[12] = qHTS assay to identify small molecule agonists of the NFkB signaling pathway (AID 1159509; active means well fitted curve in the direction sought with a large enough effect in the signal ratio in the repeat runs, not every such curve was filed as active; the % refers to the signal ratio)
Outline: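 Beta-lactamase reporter assay run in quantitative high-throughput format on an NF-kB-responsive ME-180 line, with 5 hr compound treatment and a FRET-based blue/green fluorescence readout.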

[13] = qHTS assay to identify small molecule agonists of the NFkB signaling pathway - cell viability counter screen (AID 1159515; calls by dose curve; further: series mostly up to about 61 µM; on the % scale 0 is the no-effect control and ±100 the full control effect; nearly all actives have a fitted effect of over 55% in size)
Outline: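 Tox21 library compounds were tested for cytotoxicity against NFkB-bla ME-180 cells during a 5 hr exposure at 37 C. CellTiter-Glo luminescence served as the viability read-out.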

[14] = qHTS assay to identify small molecule agonists of the endoplasmic reticulum stress response signaling pathway (AID 1159516; active means well fitted activation curve with a large enough effect in the signal ratio in the repeat runs, not every such curve was filed as active; the % refers to the signal ratio; further: on the % scale 0 is the no-effect control and ±100 the full control effect)
Outline: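 Fluorescence at 460 and 530 nm (405 nm excitation) reports beta-lactamase from an ER stress response element in HeLa cells treated 5 hr at 37 C.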

[15] = qHTS assay to identify small molecule agonists of the endoplasmic reticulum stress response signaling pathway - cell viability counter screen (AID 1159517; calls by dose curve)
Outline: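 Steps: seed 1,500 ESRE-bla HeLa cells per well; incubate overnight at 37 C, 5% CO2; add compounds in DMSO for 5 hr; run FRET substrate 2 hr RT; add CellTiter-Glo, wait 30 min, read luminescence.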

[16] = qHTS assay to identify small molecule antagonists of the retinoid-related orphan receptor gamma (ROR-gamma) signaling pathway - cell viability counter screen (AID 1159520)
Outline: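 Tet-on ROR gamma CHO cells were given compounds for 2 hr, then doxycycline hyclate at 1 uM final, and incubated 16 hr at 37 C. Viability was measured as ATP content by CellTiter-Glo luminescence.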

[17] = target: Nuclear receptor ROR-gamma (Homo sapiens) (UniProt P51449); experiment: qHTS assay to identify small molecule antagonists of the retinoid-related orphan receptor gamma (ROR-gamma) signaling pathway (AID 1159521)
Outline: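 Readout: ONE-Glo luciferase luminescence, 30 min at room temperature. System: Tet-on RORγ CHO, RORE-LUC. Sequence: compound 2 h, doxycycline 1 uM final, 16 h at 37 C.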

[18] = qHTS assay to identify small molecule agonists of the AP-1 signaling pathway - cell viability counter screen (AID 1159525; calls by dose curve; further: nearly all actives have a fitted effect of over 55% in size)
Outline: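 Same-well cytotoxicity counter screen of the Tox21 10K library in ME-180 cells. The readout is ATP-dependent luminescence after 5 h compound treatment. Data are normalised to DMSO and tetra n-octyl ammonium bromide controls.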

[19] = qHTS assay to identify small molecule agonists of the AP-1 signaling pathway (AID 1159526; calls by dose curve; further: on the % scale 0 is the no-effect control and ±100 the full control effect)
[20] = qHTS assay to identify small molecule agonists of the farnesoid-X-receptor (FXR) signaling pathway - cell viability counter screen (AID 743218); further: on the % scale 0 is the no-effect control and ±100 the full control effect; nearly all actives have a fitted effect of over 45% in size
Outline: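 Quantitative HTS counter screen measuring ATP-based viability via CellTiter-Glo luminescence in HEK 293T cells carrying a UAS-driven beta-lactamase reporter, after 16 h compound exposure at 37 C.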

Sequence of Peroxisome proliferator-activated receptor delta (Homo sapiens) (Q03181 whole entry, looked up): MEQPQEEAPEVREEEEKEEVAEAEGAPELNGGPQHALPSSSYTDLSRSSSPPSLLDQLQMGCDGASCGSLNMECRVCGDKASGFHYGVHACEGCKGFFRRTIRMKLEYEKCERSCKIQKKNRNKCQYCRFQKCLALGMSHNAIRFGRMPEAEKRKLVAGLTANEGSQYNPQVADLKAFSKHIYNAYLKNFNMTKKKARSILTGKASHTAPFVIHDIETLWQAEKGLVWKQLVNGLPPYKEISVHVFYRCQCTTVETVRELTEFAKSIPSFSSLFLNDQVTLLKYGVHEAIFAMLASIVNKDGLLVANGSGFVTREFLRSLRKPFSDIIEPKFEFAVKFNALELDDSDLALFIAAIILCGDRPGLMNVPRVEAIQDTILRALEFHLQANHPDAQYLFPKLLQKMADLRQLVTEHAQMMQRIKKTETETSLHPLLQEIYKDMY
Sequence of Bile acid receptor (Homo sapiens) (Q96RI1 whole entry, looked up): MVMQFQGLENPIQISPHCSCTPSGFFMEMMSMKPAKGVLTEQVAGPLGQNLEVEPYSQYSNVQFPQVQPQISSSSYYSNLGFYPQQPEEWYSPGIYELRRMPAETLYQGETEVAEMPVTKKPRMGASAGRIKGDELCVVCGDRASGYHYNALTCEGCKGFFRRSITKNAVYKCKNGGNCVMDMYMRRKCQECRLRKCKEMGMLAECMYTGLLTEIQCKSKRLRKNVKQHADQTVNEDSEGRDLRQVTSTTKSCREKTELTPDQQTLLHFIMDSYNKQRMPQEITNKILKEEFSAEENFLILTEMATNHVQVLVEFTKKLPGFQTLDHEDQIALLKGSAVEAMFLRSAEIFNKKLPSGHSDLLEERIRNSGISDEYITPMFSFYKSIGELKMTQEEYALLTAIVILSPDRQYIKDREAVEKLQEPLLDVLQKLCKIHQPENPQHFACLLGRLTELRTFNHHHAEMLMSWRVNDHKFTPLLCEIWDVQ
Sequence of Vitamin D3 receptor (Homo sapiens) (P11473 whole entry, looked up): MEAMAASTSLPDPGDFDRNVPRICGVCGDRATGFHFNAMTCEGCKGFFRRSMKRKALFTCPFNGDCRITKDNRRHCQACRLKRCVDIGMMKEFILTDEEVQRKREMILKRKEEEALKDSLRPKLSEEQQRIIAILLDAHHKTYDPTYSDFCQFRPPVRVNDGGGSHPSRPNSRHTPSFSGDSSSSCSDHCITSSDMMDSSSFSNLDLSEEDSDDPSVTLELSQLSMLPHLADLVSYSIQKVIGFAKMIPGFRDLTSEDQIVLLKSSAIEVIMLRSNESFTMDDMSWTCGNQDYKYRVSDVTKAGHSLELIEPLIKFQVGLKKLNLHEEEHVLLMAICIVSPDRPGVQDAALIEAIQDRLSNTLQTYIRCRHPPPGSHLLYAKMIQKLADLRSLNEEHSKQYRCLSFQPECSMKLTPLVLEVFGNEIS

OCCCCC(O)CO (configuration not stated)
inactive: outcome [1] | outcome [2] | outcome [3] | outcome [4] | Potency [5] | Potency [6] | outcome [7] | outcome [8] | outcome [9] | Potency [10] | outcome [11] | outcome [12] | outcome [13] | outcome [14] | Potency [15] | outcome [16] | outcome [17] | outcome [18] | outcome [19]

CN1C(C)(C)CCCC1(C)C
inactive: outcome [1] | outcome [2] | outcome [3] | outcome [4] | Potency [5] | Potency [20] | Potency [6] | outcome [7] | outcome [8] | Potency [10] | outcome [11] | outcome [12] | outcome [13] | outcome [14] | Potency [15] | outcome [16] | outcome [17] | outcome [18] | outcome [19]

Nc1ncnc(Nc2ccccc2)n1
inactive: outcome [1] | outcome [2] | outcome [3] | outcome [4] | outcome [7] | outcome [8] | outcome [9] | outcome [11] | outcome [12] | outcome [13] | outcome [14] | Potency [15] | outcome [16] | outcome [17] | outcome [18] | outcome [19]

CC(C)NCC(O)COc1ccc(COCCOC(C)C)cc1 (configuration not stated)
inactive: outcome [1] | outcome [2] | outcome [3] | outcome [4] | Potency [5] | Potency [6] | outcome [7] | outcome [8] | outcome [12] | outcome [13] | outcome [14] | Potency [15] | outcome [16] | outcome [17] | outcome [18] | outcome [19]

Oc1cn2c(n1)Nc1ccc(Cl)c(Cl)c1C2
inactive: outcome [1] | outcome [2] | outcome [3] | outcome [4] | Potency [20] | outcome [7] | outcome [8] | outcome [9] | outcome [11] | outcome [12] | outcome [13] | outcome [14] | Potency [15] | activity, negative = cytotoxicity [16] -0.0979% [at 19 µM] | activity change, negative = inhibition [17] 0.185% [at 19 µM] | viability change, negative = cytotoxic [18] -0.119% [at 15.8 µM] | activation [19] 0.89% [at 15.8 µM]

CC(=O)NCCCCCC(=O)O
inactive: outcome [1] | outcome [2] | outcome [3] | outcome [4] | Potency [20] | outcome [7] | outcome [8] | outcome [9] | Potency [10] | outcome [11] | outcome [12] | outcome [13] | outcome [14] | Potency [15] | outcome [16] | outcome [17] | outcome [18] | outcome [19]

O=C(c1ccc(O)cc1)c1ccc(O)c(O)c1O
inactive: outcome [1] | outcome [2] | outcome [3] | outcome [4] | Potency [5] | Potency [6] | outcome [8] | outcome [9] | Potency [10] | outcome [11] | outcome [12] | outcome [13] | outcome [14] | Potency [15] | outcome [16] | outcome [17] | outcome [18] | outcome [19]

CCCCOC(=O)c1ccccc1
inactive: outcome [1] | outcome [2] | outcome [3] | outcome [4] | Potency [20] | outcome [7] | outcome [8] | outcome [9] | Potency [10] | outcome [11] | outcome [12] | outcome [13] | outcome [14] | Potency [15] | outcome [16] | outcome [17] | outcome [18] | outcome [19]

Nc1nnc(-c2cccc(Cl)c2Cl)c(N)n1
inactive: outcome [1] | outcome [2] | outcome [3] | outcome [4] | Potency [5] | Potency [20] | Potency [6] | outcome [7] | outcome [8] | outcome [9] | Potency [10] | outcome [11] | outcome [12] | outcome [13] | outcome [14] | Potency [15] | outcome [16] | outcome [17] | outcome [18] | outcome [19]

C[C@@H](Oc1ccc(CNC(=O)c2cccnc2Oc2ccc3c(c2)OCO3)c(F)c1)C(=O)O
inactive: outcome [1] | outcome [2] | outcome [3] | outcome [4] | Potency [5] | Potency [20] | Potency [6] | outcome [7] | outcome [8] | outcome [9] | Potency [10] | outcome [11] | outcome [12] | outcome [13] | outcome [14] | Potency [15] | outcome [16] | outcome [17] | outcome [18] | outcome [19]

O=C(NCCN1CCOCC1)c1ccc(Cl)cc1
inactive: outcome [1] | outcome [2] | outcome [3] | outcome [4] | Potency [5] | outcome [7] | outcome [8] | outcome [9] | outcome [11] | outcome [12] | outcome [13] | outcome [14] | Potency [15] | outcome [16] | outcome [17] | outcome [18] | outcome [19]

CC(C)(C)NC(N)=O
inactive: outcome [1] | outcome [2] | outcome [3] | outcome [4] | outcome [7] | outcome [8] | outcome [9] | Potency [10] | outcome [12] | outcome [13] | outcome [14] | Potency [15] | outcome [16] | outcome [17] | outcome [18] | outcome [19]

CCCCOCCOC(=O)COc1nc(Cl)c(Cl)cc1Cl
inactive: outcome [1] | outcome [2] | outcome [3] | outcome [4] | Potency [5] | Potency [20] | Potency [6] | outcome [7] | outcome [8] | Potency [10] | outcome [11] | outcome [12] | outcome [13] | outcome [14] | Potency [15] | outcome [16] | outcome [17] | outcome [18] | outcome [19]

CCOC(=O)/C=C/c1ccccc1
inactive: outcome [1] | outcome [2] | outcome [3] | outcome [4] | Potency [20] | outcome [7] | outcome [8] | outcome [9] | Potency [10] | outcome [12] | outcome [13] | outcome [14] | Potency [15] | outcome [16] | outcome [17] | outcome [18] | outcome [19]

CC(=O)Nc1ccc(S(=O)(=O)Nc2ccc([N+](=O)[O-])cc2)cc1
inactive: outcome [1] | outcome [2] | outcome [3] | Potency [20] | outcome [7] | outcome [8] | outcome [9] | Potency [10] | outcome [11] | outcome [12] | outcome [13] | outcome [14] | Potency [15] | outcome [16] | outcome [17] | outcome [18] | outcome [19]

— PubChem BioAssay (Tox21)
